From PubChem BioAssay
Sampled rows, rich in hits. Any-hit rate of the full collection: about 2.6%.
TWEAK-Fn14 inh = blocks TWEAK-Fn14 interaction in a reporter cell assay | inhibition, % at 10 µM | AID 1159606 | actives 2% (n = 360,000) | TWEAK-stimulated Fn14 reporter cells, luciferase luminescence, 8 h; in the data active = inhibition above about 50%
LGR2 antag = inhibitors of bursicon-induced Drosophila LGR2 receptor cAMP signaling; inhibition, % at 9.99 µM; HEK293 LGR2, CRE-luciferase, bursicon-stimulated, 4 h; AID 720647; actives 0.35% (n = 380,000);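 active = drop in luminescence signal, shown as inhibition above about 50% in the replicate tests, limit read from the data, passing the limit was not always enough; inconclusive = probably only some replicates passing the limit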;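 also: agonist challenge used bursicon conditioned medium at about half maximal strength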
EWS-Fli inh = blocks EWS/Fli oncoprotein-driven transcription. inhibition, % at 12.6 µM. actives 0.67% (n = 350,000). A673 NR0B1-luciferase reporter, viability-normalised;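 active = mean inhibition of at least 50% after viability correction, with every replicate also passing that limit; inconclusive = mean reaches 50% but only one of two replicates passes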;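 also: firefly luciferase signal divided by Alamar Blue viability fluorescence both relative to DMSO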
LMP1 NFkB inh = reduces LMP1-driven NF-kappaB luciferase signal | LMP1-induced NF-kappaB luciferase reporter cells, luminescence | inhibition, % at 12.5 µM | actives 0.69% (n = 350,000) | AID 504558; in the data active = inhibition above about 41%; inconclusive = no clear call, values can overlap the other calls;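 also: 0% = neutral control wells and 100% = reference inhibitor control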
TROY signal inh = blocks TROY-dependent signaling in reporter cells; AID 1347056; Q293 LMP1-TROYcd NF-kB luciferase reporter, 4 h; inhibition, % at 10 µM; actives 0.98% (n = 360,000);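 active = compounds whose plate-normalised and pattern-corrected inhibition of the luciferase reporter signal at the single screening dose is 50% or more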
Numbers without * were called inactive; ? = inconclusive; nt = no result shown; ! = a repeat was not active.

SMILES | TWEAK-Fn14 inh | LGR2 antag | EWS-Fli inh | LMP1 NFkB inh | TROY signal inh
c1ccc(N=Nc2ccc(C3=NCCO3)cc2)cc1 | 48 | 81* | 43 | 8 | 18
COc1ccc(-n2c(C)cc(C(=O)COC(=O)c3ccc(O)cc3O)c2C)cc1 | 54* | nt | -28 | 17 | 23
CCN(CC)CCOC(=O)c1ccc(NC(=O)/C=C/c2cccs2)cc1 | 64* | -12 | 7 | 9 | 74*
C[C@@H]1CN([C@@H](C)CO)C(=O)c2cc(NC(=O)Nc3ccc(C(F)(F)F)cc3)ccc2O[C@@H](C)CCCCO[C@@H]1CN(C)CC1CCCCC1 | nt | 9 | -12 | nt | nt
Cc1cc(Cl)ccc1OC(C)C(=O)Nc1ccc(C(=O)Nc2ccccc2C(=O)O)cc1 (configuration not stated) | 37 | 13 | nt | 10 | 57*
O=C(O)c1cc(-c2ccc(-c3c(-c4ccc5c(c4)OCO5)noc3-c3ccsc3)cc2)nc2ccccc12 | 57* | -78 | -101 | -4 | 39
C[C@H]1CN([C@@H](C)CO)C(=O)c2cc(C3=CCCCC3)cnc2O[C@H]1CN(C)C(=O)Nc1ccc(F)cc1 | nt | -23 | 1 | nt | nt
O=C1/C(=C/c2cccc([N+](=O)[O-])c2)CSc2ccc(Cl)cc21 | -16 | -4 | -11 | -9 | -13
COc1cccc(OCCN2CCN(c3ncnc4c3cnn4-c3ccccc3)CC2)c1 | 57* | nt | nt | 9 | 31
Cc1ccc(S(=O)(=O)N2C[C@H]3n4c(=O)ccc(=O)n4C[C@H](OC(=O)NCc4ccccc4)[C@@]3(O)C2)cc1 | -2 | 31 | -11 | 3 | -6
CC(C)NC(=O)N(C)C[C@H]1Oc2ccc(NC(=O)Nc3ccc(C(F)(F)F)cc3)cc2CC(=O)N([C@@H](C)CO)C[C@H]1C | nt | -1 | 63* | nt | nt
CCOc1ccc(NC(=O)c2ccc(N3CC4CC(C3)c3cccc(=O)n3C4)c(NC(=O)c3cccnc3)c2)cc1 (configuration not stated) | -21 | -2 | 3 | 61* | -16
C[C@@H]1CCCCO[C@H](CN(C)C(=O)C2CCCCC2)[C@H](C)CN([C@H](C)CO)C(=O)c2cc(NS(=O)(=O)c3ccccc3)ccc2O1 | nt | -10 | 9 | nt | nt
COc1ccc(NCc2nnc(SCc3ccc(Cl)cc3)n2-c2ccccc2)cc1 | 16 | 15 | nt | 4 | 60*
CC(=O)Nc1ccc(NC(=O)c2ccc(N(C)S(=O)(=O)c3ccc(C)cc3)cc2)cc1 | 23 | 8 | nt | -1 | -16
C[C@@H]1CN([C@@H](C)CO)C(=O)Cc2cc(NS(=O)(=O)c3ccc(F)cc3)ccc2O[C@H]1CN(C)C(=O)Nc1ccc(C(F)(F)F)cc1 | nt | 2 | -4 | nt | nt
CN1c2ccc(Br)cc2[C@@H]2[C@@H](CCN2C(=O)Cc2ccccc2)[C@H]1CO | nt | 0 | -1 | nt | nt
Cc1nn(C)cc1NC(=O)C[C@@H]1CC[C@H]2[C@H](COc3ccc(NC(=O)Nc4cccc(Cl)c4)cc3C(=O)N2C)O1 | nt | 18 | 0 | nt | nt
Fc1ccc2cnc(CCO[C@H]3CCCCO3)cc2c1 | 67* | 54* | 46 | 15 | 9
CO[C@@H]1CN(C)C(=O)c2cc(NC(=O)C3CC3)ccc2OC[C@H](C)N(C)C[C@H]1C | nt | 19 | -7 | nt | nt
Cn1c(=O)c2c(nc(NCCNC(=O)c3ccco3)n2Cc2ccccc2)n(C)c1=O | 98* | 12 | 5 | 2 | -14
N#Cc1ccc(CSc2nc(N)cc(=O)[nH]2)cc1 | 72* | -6 | 10 | 17 | 18
CCC(=O)N[C@@H]1C=C[C@@H](CC(=O)NCC2CCCCC2)O[C@H]1CO | nt | 8 | -2 | nt | nt
COc1ccc(S(=O)(=O)N2CCC(NC(=O)C3CCCCC3)CC2)cc1 | 80* | -11 | 6 | 46* | -14
COc1ccc(C(=O)O/N=C(\N)c2ccccn2)c(OC)c1 | 88* | 82* | 25 | 38 | 73*
SMILES | TWEAK-Fn14 inh | LGR2 antag | EWS-Fli inh | LMP1 NFkB inh | TROY signal inh
C[C@@H]1CN([C@@H](C)CO)C(=O)Cc2cc(NC(=O)CCCN(C)C)ccc2O[C@H]1CN(C)Cc1ccncc1 | nt | 8 | 4 | nt | nt
Cc1ccc(S(=O)(=O)NCC[C@H]2CC[C@@H](NC(=O)C3CCOCC3)[C@H](CO)O2)cc1 | nt | -7 | 5 | nt | nt
Cc1cccc(-n2c(O)c(C=Nc3c(C)n(C)n(-c4ccccc4)c3=O)c3ccccc3c2=O)n1 | 10 | -6 | 5 | 58*! | 0
COc1cccc(NC(=O)N[C@@H]2CC[C@@H](CC(=O)NCc3ccncn3)O[C@H]2CO)c1 | nt | 13 | -6 | nt | nt
O=C(c1ccncc1)N1CC2(C1)[C@@H](c1ccccc1)[C@@H](CO)N2CC1CCOCC1 | nt | 2 | 3 | nt | nt
O=C(CSCC(=O)Nc1nc(-c2ccc3c(c2)OCO3)cs1)Nc1nccs1 | 46 | -7 | -56 | 85* | 25
CO[C@H]1CN(C)C(=O)c2cc(NC(=O)Cc3ccccc3)ccc2OC[C@@H](C)N(C(C)=O)C[C@@H]1C | nt | -2 | -4 | nt | nt
O=C(c1ccccc1)N1CCC(c2nc(-c3ccc(S(=O)(=O)N4CCOCC4)cc3)no2)CC1 | 62* | nt | nt | 11 | nt
COc1cccc(CN2CC3(CN(C(=O)Nc4c(C)noc4C)C3)c3c([nH]c4cc(OC)ccc34)[C@H]2CO)c1 | nt | 4 | 21 | nt | nt
C[C@@H]1CCCCO[C@@H](CN(C)C(=O)Nc2ccc3c(c2)OCO3)[C@H](C)CN([C@@H](C)CO)C(=O)c2cc(NC(=O)c3ccncc3)ccc2O1 | nt | -21 | 10 | nt | nt
C[C@@H]1CN([C@H](C)CO)C(=O)c2cc(NC(=O)CCC(F)(F)F)ccc2O[C@H]1CN(C)C(=O)Nc1cccc2ccccc12 | nt | -4 | -3 | nt | nt
CCOC(=O)C1=C(N)Oc2cc(C)[nH]c(=O)c2C1c1ccncc1 (configuration not stated) | 76* | nt | nt | -2 | nt
CCOC(=O)N1CCN(S(=O)(=O)/C=C/c2ccccc2)CC1 | -24 | nt | nt | 9 | -1
C[C@H](O)C#Cc1cnc2c(c1)C(=O)N([C@H](C)CO)C[C@H](C)[C@@H](CN(C)Cc1ccc(-c3ccccc3)cc1)O2 | nt | 1 | 16 | nt | nt
CCC(C)(C)c1ccc(OCCCC[n+]2ccccc2)c(C(C)(C)CC)c1 | 79* | 19 | 27 | 15 | 51*
